Experimental findings from PubChem BioAssay AID588676 (Johns Hopkins Ion Channel Center, 2011) are described below.

Molecules are shown by their SMILES. Hit rate of the full screen: of about 310,000 compounds, about 3,900 (1.3%) were called active.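 How the source made its calls: active means calcium-response B-score plate-corrected more than 3 library SD below zero, starting fluorescence within 5 deviations, no agonist response on first addition; inactive means the rest.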 Many of the other results were omitted from the sample, so actives are more common in it than they were.

Chain of Mas-related G-protein coupled receptor member X1 (Homo sapiens) (Q96LB2 whole entry, looked up): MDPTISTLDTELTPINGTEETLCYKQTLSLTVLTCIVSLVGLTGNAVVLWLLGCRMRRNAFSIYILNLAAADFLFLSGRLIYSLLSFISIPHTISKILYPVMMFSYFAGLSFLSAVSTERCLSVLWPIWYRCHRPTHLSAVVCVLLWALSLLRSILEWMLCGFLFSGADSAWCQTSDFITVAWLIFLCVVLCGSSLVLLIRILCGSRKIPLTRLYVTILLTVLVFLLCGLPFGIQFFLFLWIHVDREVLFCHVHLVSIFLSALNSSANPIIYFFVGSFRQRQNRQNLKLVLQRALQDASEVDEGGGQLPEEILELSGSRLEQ

This assay has as its target Mas-related G-protein coupled receptor member X1 (Homo sapiens) (UniProt Q96LB2). Briefly: antagonists of human MrgX1 receptor, primary screen, HEK293 cells, Fluo-4 calcium flux (AID 588676).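 On B-score: peak minus trough fluorescence over baseline after final BAM8-22 challenge near maximal dose.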 Conditions: Fluo-4, BAM8-22 antagonism, at 10 µM; stronger effect = lower value. (In general: Calcium assays in cells follow changes in intracellular calcium, usually with a dye or a luminescent sensor.)
For `Cc1cc(=O)n2c3c(cccc13)CCC2`, the B-score entry was “inactive”.

As to `Cc1ccc(OCCCn2c(=O)oc3ccccc32)cc1`, the B-score entry is “inactive”. As for `Cc1ccc(Nc2cc(=O)n(C3CCCCC3)c(=O)[nH]2)cc1C`, the entry is “inactive”; as for `Cc1ccc2cc(/C=N/NC(=O)[C@@H]3CCCN3)c(Cl)nc2c1`, “inactive”.

Consider `COC(=O)c1cccc(C(=O)N2CCCC(Nc3ccc4c(c3)OCCO4)C2)c1` (centres undefined), for which the B-score result was “inactive”. To `Cn1nc(C(F)(F)F)cc1-c1ccc(/C=C(\C#N)C(=O)c2cccc(C(F)(F)F)c2)s1` belongs “inactive”; to `O=c1[nH]c(N2CCOCC2)nc2ccccc12`, “inactive”.

Consider `CCOC(=O)CSc1nc(C)c(Oc2ccc(Cl)cc2Cl)c(=O)[nH]1`, for which the B-score result was “inactive”. On to `Cc1cc(C)n(C(=O)c2ccc(C)c(S(=O)(=O)N3CCOCC3)c2)n1`, for which the B-score result is “inactive”. To `NS(=O)(=O)c1ccc(NC(=S)Nc2ccc(Br)c(Cl)c2)cc1` belongs -5.41 (active); to `O=C(Nc1cc(C(F)(F)F)ccc1Cl)c1cc2nc3c(c(C(F)(F)F)n2n1)CCCC3`, “inactive”. Turning to `CCOc1cc2c(Cl)ncnc2c(OCC)c1OCC`, the B-score result is “inactive”.

Turning to `CC(=O)Nc1ccc(S(=O)(=O)N2CCC(C(=O)N[C@@H](Cc3ccccc3)C(=O)O)CC2)cc1`, the B-score result was “inactive”. To `O=C(Nc1ccc(Br)cc1)c1cc(S(=O)(=O)Nc2ccccn2)ccc1Cl` belongs “inactive”. To `CCOC(=O)CNC(=O)CSc1nc2cccnc2n1CC` belongs -8.3 (active).

In the case of `CN(C)CCn1c(=S)[nH]c2ccc(Cl)cc2c1=O`, the B-score is -7.49 (active). Take `Cc1cccc(N2CC(C(=O)Nc3ccccc3N3CCCC3)CC2=O)c1C` (centres undefined): the B-score result was “inactive”. Regarding `NS(=O)(=O)c1cc(C(=O)OCC(=O)NNC(=O)c2ccccc2)ccc1Cl`, the B-score result is “inactive”. To `Cc1cccc(OCC(=O)NC(=S)Nc2ccccc2N2CCOCC2)c1` belongs “inactive”; to `C=CCOc1cccc(C2C(C(=O)c3ccc(C)o3)=C(O)C(=O)N2c2nnc(C)s2)c1` (centres undefined), -4.61 (active). `NC(=O)CC[C@@H]1NC(=O)[C@@H]2CCCN2C(=O)c2cc([N+](=O)[O-])cc(F)c2NCCC[C@@H](C(N)=O)NC1=O`: the B-score entry is “inactive”. As for `Cc1ccc(S(=O)(=O)NC(=O)Nc2nc(-c3ccc(F)c(F)c3)cs2)cc1`, the entry is “inactive”. In the case of `O=C(CSc1nnnn1-c1ccccc1)NCc1ccco1`, the B-score entry is “inactive”.

`CC(C)(C)n1c(=O)[nH]c2c(c1=O)CCC2`: the B-score is -7.85 (active).

Turning to `CN(C)S(=O)(=O)c1cccc(NC(=S)NCc2ccc3c(c2)OCO3)c1`, the B-score result is “inactive”. As for `Cc1cc(N2CCN(S(=O)(=O)c3ccc(C)c(C)c3)CC2)c2ccccc2n1`, the entry is “inactive”; as for `O=C(O)c1ccc(N/N=C/c2ccc3ncccc3c2)cc1`, “inactive”. Consider `NC(=O)NC(=O)C(OC(=O)CCNS(=O)(=O)c1ccccc1)c1ccccc1` (centres undefined), for which the B-score result is “inactive”.

As to `O=C(CSc1nc2nccnc2c(=O)n1Cc1cccs1)Nc1ccccc1F`, the B-score result was “inactive”. To `CCOC(=O)CNC(=O)CSc1ncccc1-c1nc2ccccc2[nH]1` belongs “inactive”.

For the compound `CCCCOC(=O)CNc1nnc(SCC(=O)OCC)[nH]c1=O`, the B-score was -10.5 (active). Turning to `COc1ccc(NS(=O)(=O)c2ccc(NC(=O)c3ccc(N(C)S(C)(=O)=O)cc3)cc2)cc1`, the B-score result was “inactive”. As to `CN(c1ccccc1)S(=O)(=O)c1ccc(Cl)c(C(=O)OCC(=O)N2CCOCC2)c1`, the B-score entry was “inactive”. Take `Cc1cccc(N2CCN(C(=O)/C=C/c3ccco3)CC2)c1C`: the B-score entry is “inactive”. With `COC(=O)c1sccc1NS(=O)(=O)c1ccc(F)cc1F`, the B-score was -4.66 (active). To `CCC(=O)NC(Nc1nc2ccc(C)cc2s1)(C(=O)OC)C(F)(F)F` (centres undefined) belongs “inactive”; to `CCOC(=O)Cc1csc(NC(=O)COc2ccc3c(C)cc(=O)oc3c2)n1`, “inactive”. As for `Cc1ccc(C(=O)NC2CCN(C(=O)Nc3ccccc3Cl)CC2)cc1`, the entry is “inactive”. Turning to `COCCNC(=O)c1ccccc1NS(=O)(=O)c1ccc(C)c([N+](=O)[O-])c1`, the B-score was -4.52 (active).

Regarding `Fc1cccc(Cc2noc(CN3CCN(c4cnccn4)CC3)n2)c1`, the B-score result is “inactive”.

`CCOC(=O)Nc1ccc2c(c1)N(C(=O)CN1CCN3CCCC3C1)c1ccccc1CC2` (centres undefined): the B-score entry is “inactive”.

For `Cc1ccc(NC(=O)c2nc[nH]c2C(=O)N[C@@H](CCCCNC(=O)OC(C)(C)C)C(=O)OC(C)(C)C)cc1`, the B-score was -9.54 (active). To `Fc1ccccc1Cc1ccc(Cl)nn1` belongs “inactive”; to `O=C(Cc1ccccc1)Nc1ccc(NC(=O)c2cccnc2)cc1`, “inactive”; to `Cc1cc(OCCCCOc2ccc(C#N)cc2)ccc1[N+](=O)[O-]`, “inactive”. To `COCC(C)NC(=O)c1ccc(Cl)c(Cl)c1` (centres undefined) belongs -8.76 (active); to `COc1cc(C(C)=O)ccc1OC(=O)CN1C(=O)c2ccccc2C1=O`, “inactive”. As for `Cn1nccc1C(=O)NC1CCCc2c1cnn2-c1ccc(F)cc1F` (centres undefined), the entry is “inactive”; as for `Cc1ccc(C(=O)C(C)OC(=O)Cc2n[nH]c(=O)c3ccccc23)cc1C` (centres undefined), “inactive”; as for `O=C(Cc1nc2ccccc2[nH]c1=O)c1ccc(Cl)cc1`, -5.73 (active). As for `FC(F)(F)c1nc2ccccc2nc1N/N=C/c1ccc(Cl)cc1`, the B-score entry is “inactive”.

As to `CNC(=O)c1[nH]cnc1C(=O)N[C@@H](CC(C)C)C(=O)OC(C)(C)C`, the B-score result was “inactive”. To `CCOC(=O)C1C(c2ccc(Cl)cc2)NC(=S)NC1(O)C(F)(F)F` (centres undefined) belongs “inactive”.

For the compound `Cc1ccc(S(=O)(=O)N2CCN(C(=O)COC(=O)c3c(C)cc(C)cc3C)CC2)c(C)c1`, the B-score result is “inactive”. As for `COCCC(=O)Nc1ccc2c(c1)CN(C(=O)CCOC)CC2`, the entry is “inactive”.

Take `Cc1ccc(Cc2cnc(N)s2)o1`: the B-score was -6.78 (active). To `O=C(CSCc1ccc(Cl)cc1)N1CCN(Cc2ccc3c(c2)OCO3)CC1` belongs “inactive”; to `NC(N)=NCCCc1cn(CC(=O)N2CCNCC2)nn1`, “inactive”; to `CCc1cc(=O)oc2cc(C)cc(OC(C)C(=O)O)c12` (centres undefined), “inactive”. As for `CCc1nnc(NC(=O)c2sc3nc(C)cc(COC)c3c2N)s1`, the entry is “inactive”. With `CCSc1sc(CC)cc1C=O`, the B-score entry was “inactive”. As for `Cc1ccccc1OCC(=O)NNC(=O)c1cc(S(=O)(=O)N(C)C)ccc1N1CCCC1`, the figure is -7.66 (active); as for `COc1ccc(N2C(=O)C(CC(=O)Nc3ccccc3)N(Cc3ccc(OC)c(OC)c3)C2=O)cc1` (centres undefined), “inactive”; as for `CCOc1ccc(C(=O)Nc2ccc(S(=O)(=O)Nc3cc(C)on3)cc2)cc1`, “inactive”.

Regarding `COc1ccc(S(=O)(=O)N2CCN(C(=O)NC3CCCCC3)CC2)cc1`, the B-score is -4.64 (active). For `CCN(CC)c1ccc(C(=O)NNC(=O)CCc2nc3ccccc3c(=O)[nH]2)cc1`, the B-score entry was “inactive”. To `Nc1ccc(SCCN2C(=O)c3ccccc3C2=O)cc1` belongs “inactive”; to `CCOc1ccc(NC(=O)[C@H](C)NC(=O)C2CC(=O)N(c3ccc(OC)cc3)C2)cc1` (some centres undefined), “inactive”. On to `O=C(COc1ccc(-n2cnnn2)cc1)Nc1ccccc1Cl`, for which the B-score entry was “inactive”.
